# Data from PubChem BioAssay (Tox21).
# Values without a mark were called inactive. Records with an inconclusive call do not appear. Entries that show only a call come without a potency. Calls of active or inactive are those of the source. Unless noted, calls come from the whole dose curve; as a rule, active = well fitted curve in the direction sought with a large enough effect in the repeat runs; inconclusive = weak or mixed curves; inactive = no such curve, though single readings can be large; an effect the other way counts as inactive or inconclusive.
# Legend:
# [1] = biological target: Progesterone receptor (Homo sapiens) (UniProt P06401); experiment: qHTS assay to identify small molecule agonists of the progesterone receptor (PR) signaling pathway (AID 1346784; calls by dose curve; note: nearly all actives have a fitted effect of over 30% in size)
# Progesterone receptor (Homo sapiens), sequence (P06401 whole entry, looked up): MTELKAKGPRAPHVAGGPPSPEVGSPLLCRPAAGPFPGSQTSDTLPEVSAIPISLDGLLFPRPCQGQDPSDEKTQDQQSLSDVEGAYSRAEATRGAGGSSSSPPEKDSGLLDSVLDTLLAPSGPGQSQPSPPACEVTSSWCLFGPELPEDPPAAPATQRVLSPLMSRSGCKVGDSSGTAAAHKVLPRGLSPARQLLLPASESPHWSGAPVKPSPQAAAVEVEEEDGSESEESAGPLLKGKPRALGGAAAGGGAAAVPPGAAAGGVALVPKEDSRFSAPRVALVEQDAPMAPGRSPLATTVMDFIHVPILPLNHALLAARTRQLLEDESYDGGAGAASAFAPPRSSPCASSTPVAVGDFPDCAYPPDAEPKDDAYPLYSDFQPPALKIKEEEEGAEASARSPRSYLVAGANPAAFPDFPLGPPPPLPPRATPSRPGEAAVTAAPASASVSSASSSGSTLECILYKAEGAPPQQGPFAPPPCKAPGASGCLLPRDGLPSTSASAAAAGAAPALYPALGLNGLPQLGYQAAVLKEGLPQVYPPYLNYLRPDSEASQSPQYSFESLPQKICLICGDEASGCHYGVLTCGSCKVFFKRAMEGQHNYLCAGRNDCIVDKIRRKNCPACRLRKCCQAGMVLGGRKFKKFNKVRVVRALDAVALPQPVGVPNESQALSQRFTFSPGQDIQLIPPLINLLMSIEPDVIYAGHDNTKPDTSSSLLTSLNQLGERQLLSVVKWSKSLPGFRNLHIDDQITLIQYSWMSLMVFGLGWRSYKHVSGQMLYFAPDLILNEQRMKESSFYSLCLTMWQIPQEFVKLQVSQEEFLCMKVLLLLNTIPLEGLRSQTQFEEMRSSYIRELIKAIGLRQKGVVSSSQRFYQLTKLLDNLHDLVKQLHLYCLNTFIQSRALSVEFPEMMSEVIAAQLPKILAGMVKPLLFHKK
# In short: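 Beta-lactamase reporter read-out: after 16 hr compound treatment at 37C and a further 2 hr at room temperature with LiveBLAzer B/G FRET substrate, fluorescence was measured in PR-UAS-bla HEK 293T cells grown in 2% charcoal-stripped serum.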
# [2] = biological target: Progesterone receptor (Homo sapiens) (UniProt P06401); experiment: qHTS assay to identify small molecule antagonists of the progesterone receptor (PR) signaling pathway (AID 1346795; active = well fitted inhibition curve with a large enough effect in the signal ratio in the repeat runs, not every such curve was filed as active; the % refers to the signal ratio; note: potency is the fitted concentration of half-maximal effect)
# In short: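 Read-out is fluorescence from the LiveBLAzer B/G FRET substrate, cleaved by a UAS-controlled beta-lactamase in PR-UAS-bla HEK293T cells after 16 hr exposure to compound plus 1 nM promegestone (final), followed by 2 hr at room temperature.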
# [3] = qHTS assay to identify small molecule antagonists of the progesterone receptor (PR) signaling pathway - cell viability counter screen (AID 1346798); note: nearly all actives have a fitted effect of over 50% in size; note: potency is the fitted concentration of half-maximal effect
# In short: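 HEK293T PR-UAS-bla, 2% charcoal-stripped FBS; 4 hr pre-plate; cpd + R5020, 16 h 37C; LiveBLAzer read first; then CellTiter-Glo 30 min RT, luminescence.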
# [4] = qHTS assay to identify small molecule agonists of the progesterone receptor (PR) signaling pathway - cell viability counter screen (AID 1346799; calls by dose curve; note: nearly all actives have a fitted effect of over 45% in size; note: potency is the fitted concentration of half-maximal effect)
# In short: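 Luminescence from CellTiter-Glo, added after the beta-lactamase FRET read in the same wells, gave cytotoxicity in PR-UAS-bla HEK293T cells treated with compounds for 16 hr at 37C.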
# [5] = qHTS assay to identify small molecule antagonists of the TGF-beta/Smad signaling pathway - cell viability counter screen (AID 1346824); note: nearly all actives have a fitted effect of over 50% in size
# In short: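 Cytotoxicity counter-screen run in the same wells as the beta-lactamase Smad reporter read: CellTiter-Glo luminescence after 30 min at room temperature. HEK 293T SBE-bla cells had 5 hr compound exposure at 37 C with TGF-beta1 (0.25 ng/mL stock).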
# [6] = qHTS assay to identify small molecule agonists of the TGF-beta/Smad signaling pathway - cell viability counter screen (AID 1346829); note: top concentration of the series differs between compounds; nearly all actives have a fitted effect of over 45% in size
# In short: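 Tox21 qHTS format: SBE-bla HEK 293T cells treated with DMSO-dissolved compounds for 5 hr; CellTiter-Glo luminescence after 30 min at room temperature.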
# [7] = qHTS assay to identify small molecule agonists of the TGF-beta/Smad signaling pathway (AID 1346859; active = well fitted activation curve with a large enough effect in the signal ratio in the repeat runs, not every such curve was filed as active; the % refers to the signal ratio; note: series mostly up to about 77 µM)
# In short: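 SBE-bla HEK 293T, 4,000 cells/well, plated o/n; cpd in DMSO, 5 hr, 37 C/5% CO2; B/G FRET substrate 2 hr RT; ex 405, em 460/530 nm.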
# [8] = biological target: Thyrotropin-releasing hormone receptor (Homo sapiens) (UniProt P34981); experiment: qHTS assay to identify small molecule antagonists of the thyrotropin-releasing hormone receptor (TRHR) signaling pathway (AID 1346877; active = well fitted inhibition curve with a large enough effect in the repeat runs, not every such curve was filed as active; note: series mostly up to about 51 µM)
# Thyrotropin-releasing hormone receptor (Homo sapiens), sequence (P34981 whole entry, looked up): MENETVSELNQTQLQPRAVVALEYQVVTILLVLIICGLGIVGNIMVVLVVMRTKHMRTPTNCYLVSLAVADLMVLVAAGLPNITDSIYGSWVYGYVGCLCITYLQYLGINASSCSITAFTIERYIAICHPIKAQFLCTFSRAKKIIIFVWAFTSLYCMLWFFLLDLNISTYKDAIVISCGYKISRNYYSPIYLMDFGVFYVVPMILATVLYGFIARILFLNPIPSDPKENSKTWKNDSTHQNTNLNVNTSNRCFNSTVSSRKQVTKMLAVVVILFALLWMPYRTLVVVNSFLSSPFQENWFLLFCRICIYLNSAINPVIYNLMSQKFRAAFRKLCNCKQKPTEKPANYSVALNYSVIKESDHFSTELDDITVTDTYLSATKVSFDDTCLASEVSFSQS
# In short: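 Screening used HEK293 cells engineered with TRHR, with a brief 5 min room-temperature compound exposure preceding addition of TRH to 1 nM. The read-out was kinetic calcium-dye fluorescence, concentration-response from 15 doses in triplicate.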
# [9] = biological target: Thyrotropin-releasing hormone receptor (Homo sapiens) (UniProt P34981); experiment: qHTS assay to identify small molecule agonists of the thyrotropin-releasing hormone receptor (TRHR) signaling pathway (AID 1346891; calls by dose curve; note: series mostly up to about 58 µM)
# In short: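 Intracellular calcium rise, read as fluorescence every second for 3 min, served as the agonist signal in dye-loaded HEK293 cells expressing TRHR; each compound ran at 15 concentrations in triplicate.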
# [10] = Human pregnane X receptor (PXR) small molecule agonists, qHTS cell viability counter screen (AID 1346977); note: nearly all actives have a fitted effect of over 50% in size; note: potency is the fitted concentration of half-maximal effect
# In short: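 PXR-Luc HepG2, 2,000 cells/well, 5% charcoal-stripped FBS; 5hr settle; cpd 24hr, 37C/5% CO2; CellTiter-Fluor at 23hr, read 1hr later (fluorescence).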
# [11] = Caspase-3/7 induction in HepG2 cells by small molecules, qHTS assay (AID 1346978); note: nearly all actives have a fitted effect of over 15% in size
# In short: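 Caspase-3/7 induction was measured by Caspase-Glo 3/7 luminescence (30 min, room temperature) after a 17 hr compound exposure of wild-type HepG2 cells seeded at 2,000 per well and pre-incubated 5 hr.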
# [12] = Caspase-3/7 induction in CHO-K1 cells by small molecules, qHTS assay (AID 1346980); note: nearly all actives have a fitted effect of over 15% in size
# In short: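 Luminescent Caspase-Glo 3/7 read (30min, room temperature) quantified apoptosis induction. Cells were wild-type CHO-K1, treated with compound for 17hr at 37 C and 5% CO2.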
# [13] = Caspase-3/7 induction in HepG2 cells by small molecules, qHTS cell viability counter screen (AID 1346981); note: series mostly up to about 92 µM; nearly all actives have a fitted effect of over 30% in size
# In short: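 Multiplexed with the caspase-3/7 assay: HepG2 cells, 16 hr compound treatment, CellTiter-Fluor viability detection by fluorescence.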
# [14] = biological target: Nuclear receptor subfamily 1 group I member 2 (Homo sapiens) (UniProt O75469); experiment: Human pregnane X receptor (PXR) small molecule agonists, qHTS assay (AID 1346982); note: nearly all actives have a fitted effect of over 35% in size; note: potency is the fitted concentration of half-maximal effect
# Nuclear receptor subfamily 1 group I member 2 (Homo sapiens), sequence (O75469 whole entry, looked up): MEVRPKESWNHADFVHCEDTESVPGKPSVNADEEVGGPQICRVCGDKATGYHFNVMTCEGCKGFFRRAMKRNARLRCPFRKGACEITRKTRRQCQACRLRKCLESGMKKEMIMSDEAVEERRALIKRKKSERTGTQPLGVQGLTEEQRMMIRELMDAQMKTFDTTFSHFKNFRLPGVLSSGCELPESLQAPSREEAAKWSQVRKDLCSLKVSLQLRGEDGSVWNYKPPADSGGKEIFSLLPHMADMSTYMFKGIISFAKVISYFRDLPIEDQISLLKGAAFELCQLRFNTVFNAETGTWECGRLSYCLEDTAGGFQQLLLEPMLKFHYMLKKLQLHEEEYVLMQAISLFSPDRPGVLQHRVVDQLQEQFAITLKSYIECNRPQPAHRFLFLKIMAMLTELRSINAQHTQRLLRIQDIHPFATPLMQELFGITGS
# In short: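 We seeded PXR-Luc HepG2 cells in assay medium containing 5% charcoal-stripped FBS, added compounds 5 hr later, incubated 24 hr, and read luminescence with ONE-Glo reagent.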
# [15] = biological target: Cytochrome P450 2D6 (Homo sapiens) (UniProt P10635); experiment: Cytochrome P450 Family 2 Subfamily D Member 6 (CYP2D6) small molecule antagonists: luciferase reporter qHTS assay (AID 1671196); note: nearly all actives have a fitted effect of over 50% in size; note: potency is the fitted concentration of half-maximal effect
# Cytochrome P450 2D6 (Homo sapiens), sequence (P10635 whole entry, looked up): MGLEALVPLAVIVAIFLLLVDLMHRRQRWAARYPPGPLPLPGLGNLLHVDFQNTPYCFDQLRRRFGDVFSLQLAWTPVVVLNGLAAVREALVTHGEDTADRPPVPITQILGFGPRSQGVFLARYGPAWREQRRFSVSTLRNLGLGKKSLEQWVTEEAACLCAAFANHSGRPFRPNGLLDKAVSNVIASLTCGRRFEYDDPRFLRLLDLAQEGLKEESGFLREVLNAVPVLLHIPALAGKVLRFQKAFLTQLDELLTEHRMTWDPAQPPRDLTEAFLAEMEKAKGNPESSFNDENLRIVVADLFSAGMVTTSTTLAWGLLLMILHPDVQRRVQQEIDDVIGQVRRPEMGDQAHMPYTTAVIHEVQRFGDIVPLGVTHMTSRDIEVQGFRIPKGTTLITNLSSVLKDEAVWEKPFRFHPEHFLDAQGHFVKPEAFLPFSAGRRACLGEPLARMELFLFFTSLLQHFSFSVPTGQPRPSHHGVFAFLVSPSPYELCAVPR
# In short: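 Luminescence (RLU), read 20 min after detection reagent, indicated CYP2D6 conversion of proluciferin to luciferin during a 1 h NADPH-dependent reaction at room temperature.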
# [16] = qHTS assay to identify small molecule agonists of the estrogen receptor alpha (ER-alpha) signaling pathway in the presence of an antagonist - cell viability counter screen (AID 1259386);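 note: series mostly up to about 92 µM; cells exposed to compounds for 22 h at 37 °C before the viability read; nearly all actives have a fitted effect of over 30% in size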
# In short: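 ICI-182,780 at 10.0nM final accompanies the compound titration (15 concentrations, 22hr, 37C) on VM7Luc4E2 cells. The CellTiter-Fluor fluorescence readout runs in the same wells as the luciferase assay.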
# [17] = Caspase-3/7 induction in CHO-K1 cells by small molecules, qHTS cell viability counter screen (AID 1346979); note: nearly all actives have a fitted effect of over 35% in size
# In short: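 Cells (CHO-K1, wild type) are plated at 1,500 per well and incubated 5hr. Test compounds in DMSO are then pinned in, followed by 16hr at 37C and 5% CO2. Viability is read by CellTiter-Fluor fluorescence after 1hr.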
# [18] = biological target: Nuclear receptor subfamily 1 group I member 2 (Rattus norvegicus) (UniProt Q9R1A7); experiment: Rat pregnane X receptor (rPXR) activation by small molecules, qHTS assay (AID 1346983); settings: rPXR luciferase reporter cells, One-Glo luminescence, 24 h; max activation: hits give high values; note: nearly all actives have a fitted effect of over 20% in size
# Nuclear receptor subfamily 1 group I member 2 (Rattus norvegicus), sequence (Q9R1A7 whole entry, looked up): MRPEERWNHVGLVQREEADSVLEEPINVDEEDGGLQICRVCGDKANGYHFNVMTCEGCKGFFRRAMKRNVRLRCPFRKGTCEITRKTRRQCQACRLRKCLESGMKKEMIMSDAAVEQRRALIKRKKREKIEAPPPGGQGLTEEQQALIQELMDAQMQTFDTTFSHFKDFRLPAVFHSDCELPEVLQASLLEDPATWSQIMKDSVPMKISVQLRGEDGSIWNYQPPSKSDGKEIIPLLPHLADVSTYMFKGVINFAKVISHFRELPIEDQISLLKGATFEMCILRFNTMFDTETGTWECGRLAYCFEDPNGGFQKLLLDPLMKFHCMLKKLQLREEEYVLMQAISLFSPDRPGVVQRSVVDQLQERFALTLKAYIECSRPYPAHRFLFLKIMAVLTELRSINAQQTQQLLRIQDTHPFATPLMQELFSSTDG
# In short: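 Luminescent readout (One-Glo luciferase, 30 min room temperature) followed 24 hr compound treatment at 37 C of rPXR cells plated 2,000 per well and preincubated 5hr; qHTS format with compounds delivered in DMSO.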
# [19] = biological target: Nuclear receptor subfamily 1 group I member 2 (Homo sapiens) (UniProt O75469); experiment: CYP3A4 induction through human pregnane X receptor (PXR) by small molecules, qHTS assay (AID 1346984); note: nearly all actives have a fitted effect of over 40% in size; note: potency is the fitted concentration of half-maximal effect
# In short: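 qHTS, concentration-response format: HepG2 DPX-2 line, PXR/CYP3A4-luc. Exposure 24 h, 37C. Substrate Luciferin-IPA 3uM final, 3 h. Detection One-Glo, 30 min RT.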
# [20] = biological target: Nuclear receptor subfamily 1 group I member 2 (Homo sapiens) (UniProt O75469); experiment: Human pregnane X receptor (PXR) activation by small molecules, qHTS assay (AID 1346985); note: nearly all actives have a fitted effect of over 40% in size; note: potency is the fitted concentration of half-maximal effect
# In short: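 DPX-2 cells (HepG2 co-transfected with a PXR response element and a CYP3A4-promoter luciferase construct) were seeded at 2,000 per well, rested 5 hr at 37C, then exposed to DMSO-dissolved compounds for 24 hr. Activation was read as luciferase luminescence.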
SMILES,Potency [1],Potency [2],Potency [3],Potency [4],outcome [5],outcome [6],outcome [7],outcome [8],Potency [9],Potency [10],Potency [11],outcome [12],Potency [13],Potency [14],Potency [15],Potency [16],Potency [17],max activation [18] [%],Potency [19],Potency [20]
OCCN(CCO)c1ccccc1,inactive,inactive,inactive,inactive,inactive,inactive,inactive,inactive,inactive,inactive,inactive,inactive,inactive,inactive,inactive,,,,,
CCCCCCCCCC#N,inactive,,,,inactive,inactive,inactive,inactive,inactive,,inactive,inactive,inactive,,inactive,inactive,inactive,,,
ICCc1ccccc1,,59.9 µM (active),59.9 µM (active),59.9 µM (active),inactive,inactive,inactive,inactive,inactive,inactive,inactive,inactive,inactive,59.9 µM (active),6.95 µM (active),inactive,inactive,,,
Cc1ncc(CO)c(CN)c1O,inactive,inactive,inactive,inactive,inactive,inactive,inactive,inactive,inactive,inactive,inactive,inactive,inactive,inactive,inactive,,,-1.2,inactive,inactive
CCCCNc1ccc(C(=O)OCCN(CC)CC)cc1,inactive,inactive,inactive,inactive,inactive,inactive,inactive,inactive,inactive,inactive,inactive,inactive,inactive,,3.89 µM (active),,inactive,,,
Cc1c(N)cccc1N,inactive,inactive,inactive,inactive,inactive,inactive,inactive,inactive,inactive,inactive,,inactive,inactive,,72.6 µM (active),,inactive,,,
CCN1CC(CCN2CCOCC2)C(c2ccccc2)(c2ccccc2)C1=O (centres undefined),inactive,inactive,inactive,inactive,inactive,inactive,inactive,inactive,inactive,inactive,inactive,inactive,inactive,inactive,1.23 µM (active),,,9.94,inactive,
CN(C)CCOc1ccccc1Cc1ccccc1,,,,,inactive,inactive,inactive,inactive,inactive,inactive,inactive,inactive,inactive,inactive,inactive,inactive,inactive,,,
CC(C)C1=CC2=CC[C@@H]3[C@](C)(CCC[C@@]3(C)C(=O)O)[C@H]2CC1,inactive,inactive,inactive,inactive,inactive,inactive,inactive,inactive,inactive,inactive,inactive,inactive,inactive,27.3 µM (active),inactive,,,-2.9,inactive,inactive
Nc1cccc(S(=O)(=O)O)c1,inactive,,,,inactive,inactive,inactive,,,,inactive,inactive,inactive,inactive,71.2 µM (active),inactive,inactive,,,
CC(=O)N(CC(O)CN(C(C)=O)c1c(I)c(C(=O)NCC(O)CO)c(I)c(C(=O)NCC(O)CO)c1I)c1c(I)c(C(=O)NCC(O)CO)c(I)c(C(=O)NCC(O)CO)c1I (centres undefined),inactive,inactive,inactive,inactive,inactive,inactive,inactive,inactive,inactive,inactive,inactive,inactive,inactive,inactive,inactive,,inactive,-0.58,inactive,inactive
CCCCNC(=S)NCCCC,,,9.69 µM (active),inactive,inactive,inactive,inactive,inactive,inactive,,inactive,,inactive,34.4 µM (active),1.42 µM (active),inactive,,,,
CC/C=C\CCOC(=O)CCCCC,inactive,inactive,inactive,inactive,inactive,inactive,inactive,inactive,inactive,inactive,inactive,inactive,inactive,inactive,inactive,,,,,
NC/C=C/C(=O)O,,inactive,inactive,inactive,inactive,,inactive,inactive,inactive,,inactive,inactive,inactive,inactive,inactive,inactive,inactive,-4.44,inactive,inactive
CCOc1ccc(NC(N)=O)cc1,inactive,inactive,inactive,inactive,inactive,inactive,inactive,inactive,inactive,inactive,inactive,inactive,inactive,inactive,inactive,,,,,
Cc1cccc(C)c1NC(=O)CN1CCCCCC1,,,inactive,inactive,inactive,inactive,inactive,,,inactive,inactive,inactive,inactive,11.9 µM (active),12.3 µM (active),inactive,,-0.265,14.1 µM (active),inactive
CO[Si](C)(C)OC,inactive,,,inactive,,inactive,inactive,inactive,inactive,inactive,inactive,inactive,inactive,inactive,,inactive,,,,
O=C1CCN(c2ccccc2)N1,,,,inactive,inactive,,inactive,inactive,inactive,,inactive,inactive,inactive,,35.7 µM (active),inactive,inactive,,,
CC(C)Nc1nc(N)nc(Cl)n1,inactive,inactive,inactive,inactive,inactive,inactive,inactive,inactive,inactive,inactive,inactive,inactive,inactive,inactive,inactive,,inactive,,,
CN1CCN(c2c(F)cc3c(=O)c(C(=O)O)cn4c3c2SCC4)CC1,,,inactive,inactive,inactive,inactive,inactive,inactive,inactive,inactive,inactive,inactive,inactive,inactive,,inactive,,-4.92,inactive,inactive
CC(C)=CCCC(C)CCOC=O (centres undefined),inactive,inactive,inactive,inactive,inactive,inactive,inactive,inactive,inactive,inactive,inactive,inactive,inactive,inactive,inactive,,inactive,,,
CCCCOc1cc(C(=O)NCCN(CC)CC)c2ccccc2n1,inactive,,,,inactive,inactive,inactive,inactive,inactive,21.1 µM (active),inactive,inactive,,,13.8 µM (active),inactive,,-1.11,,
CN1[C@@H]2CC[C@H]1CC(OC(=O)c1c[nH]c3ccccc13)C2 (some centres undefined),,,inactive,,inactive,inactive,inactive,inactive,inactive,inactive,inactive,inactive,inactive,inactive,15.5 µM (active),inactive,inactive,,,
CCCCCCC,inactive,,,,inactive,inactive,inactive,inactive,inactive,inactive,inactive,inactive,inactive,inactive,inactive,inactive,inactive,,,
CCOc1ccccc1N,inactive,inactive,inactive,,inactive,inactive,inactive,,,inactive,inactive,inactive,inactive,inactive,3.53 µM (active),,inactive,,,
CNCCC(Oc1ccccc1OC)c1ccccc1 (centres undefined),inactive,inactive,inactive,,inactive,inactive,inactive,inactive,inactive,,inactive,inactive,inactive,,0.977 µM (active),,,,,
CC(C)(C)c1cccc(O)c1,inactive,inactive,inactive,inactive,inactive,inactive,inactive,inactive,inactive,,inactive,inactive,inactive,inactive,inactive,,inactive,,,
CCCCCCOc1ccc(N)cc1,inactive,,inactive,inactive,inactive,inactive,inactive,,,inactive,inactive,inactive,inactive,48.6 µM (active),35.6 µM (active),,,,,
CN(CCCN1c2ccccc2CCc2ccccc21)CC(=O)c1ccc(Cl)cc1,,,inactive,inactive,inactive,inactive,inactive,inactive,inactive,,inactive,inactive,inactive,18.8 µM (active),7.76 µM (active),,,,25.1 µM (active),22.4 µM (active)
